# Rows were chosen to be rich in hits. Some 5% of all compounds tested hit in one or more screens of this group.
# EBI2 block = EBI2 (human) antagonism. P32249. EBI2 beta-arrestin recruitment, luminescence, 7a,25-OHC stimulated. inhibition, % at 5 µM. actives 0.81% (n = 360,000). AID 651636; in the data active = inhibition above about 38%;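 note: enzyme fragment complementation signal reports receptor beta-arrestin coupling in cells; 0% = agonist plus DMSO wells and 100% = wells without agonist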
# Target sequence (P32249 whole entry, looked up, the tested form may be a part): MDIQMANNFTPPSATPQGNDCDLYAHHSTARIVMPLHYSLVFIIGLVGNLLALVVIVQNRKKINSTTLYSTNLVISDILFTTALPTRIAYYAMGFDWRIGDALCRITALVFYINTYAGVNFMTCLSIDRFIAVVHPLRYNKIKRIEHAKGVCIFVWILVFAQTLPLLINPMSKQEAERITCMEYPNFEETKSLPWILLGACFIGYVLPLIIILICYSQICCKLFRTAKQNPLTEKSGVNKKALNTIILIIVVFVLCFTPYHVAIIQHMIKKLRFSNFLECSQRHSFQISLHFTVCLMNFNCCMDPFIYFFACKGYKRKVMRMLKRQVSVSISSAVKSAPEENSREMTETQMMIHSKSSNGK
# SENP8 block-1 = SENP8 protease inhibition. purified SENP8, Z-RLRGG-aminoluciferin cleavage, luminescence. inhibition, % at 10 µM. actives 1.2% (n = 330,000); in the data active = inhibition above about 50%
# Target sequence (Q96LD8 whole entry, looked up): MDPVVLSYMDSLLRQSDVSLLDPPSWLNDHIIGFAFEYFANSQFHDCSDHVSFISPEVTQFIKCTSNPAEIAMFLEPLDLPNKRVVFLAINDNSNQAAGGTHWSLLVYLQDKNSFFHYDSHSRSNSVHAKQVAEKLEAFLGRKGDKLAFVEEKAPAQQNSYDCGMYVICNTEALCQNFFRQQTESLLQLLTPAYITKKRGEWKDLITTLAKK
# AHR activator = human AHR activation | AID 2796 | AHR-responsive luciferase reporter cells, luminescence | actives 2.5% (n = 320,000) | P35869 | activation, % at 5 µM; in the data active = activation above about 47%;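 note: 0% = vehicle wells and 100% = reference agonist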
# SENP6 inh = inhibitors of human SENP6 protease; Q9GZR1; Recombinant SENP6 catalytic domain, aminoluciferin luminescence; inhibition, % at 10 µM; actives 1.8% (n = 330,000); AID 2599;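 active = inhibition above about 50% at the single tested dose, limit read from the data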;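 note: plate controls were DMSO wells with enzyme for no effect and DMSO wells lacking enzyme for full effect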
# SENP8 block-2 = inhibitors of human SENP8 protease; Q96LD8; recombinant SENP8, Nedd8 substrate fluorescence; inhibition, % at 20 µM; actives 0.64% (n = 360,000); in the data active = inhibition mostly above about 40%, no sharp cut-off; inactive = mostly below about 27%
# SENP7 inh = blocks the human protease SENP7; Q9BQF6; recombinant SENP7, Z-RLRGG-aminoluciferin luminescence, 40 min; inhibition, % at 5 µM; actives 1.5% (n = 330,000);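 active = inhibition above about 50% at the single test dose, limit read from the data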;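 note: plate controls were DMSO with enzyme for no effect and no enzyme buffer wells for full effect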
# Numbers without * were called inactive; i = inactive; . = not tested or not shown.
SMILES,EBI2 block,SENP8 block-1,AHR activator,SENP6 inh,SENP8 block-2,SENP7 inh
O=C(NCCc1csc(-c2cccnc2)n1)c1cccc2ccccc12,-2.3,-7.8,57.1*,-5.8,0.9,-0.8
CN(C1=C(NC(=O)c2ccc(Cl)cc2)C(=O)c2ccccc2C1=O)c1ccccc1,29.7,9.7,31.9,25.0,57.2*,15.3
Cc1sc2nc(-c3ccccc3)[nH]c(=O)c2c1-c1ccccc1,.,2.2,48.0*,18.2,.,2.6
Cc1cccc(NC(=O)c2cc(-c3ccc(C)s3)nc3ccccc23)n1,-51.8,-2.6,56.2*,-1.7,-392.2,3.3
COc1cc2c(cc1NC(=S)Nc1cccc3ccccc13)oc1ccccc12,-5.0,1.1,71.6*,29.7,-395.8,14.5
CCOC(=O)c1nn(-c2ccccc2)c(=O)c2c(N)scc12,2.5,-0.2,-1.8,1.8,54.6*,-3.9
Cc1ccc(CN2CCN(C(=O)c3ccncc3)CC2)cc1,1.2,2.0,-3.4,-2.0,18.0,-2.0
COc1ccc(NC(=O)c2cc(-c3sc(NC(=O)c4ccccc4)nc3C)n(Cc3ccccc3)n2)cc1,8.5,.,.,.,-75.7,.
O=C(CN1C2=NCCCN2c2ccccc21)c1ccc(Cl)cc1Cl,3.9,-5.2,58.6*,-17.2,12.2,7.0
N=c1c2c3c(sc2ncn1Nc1ccccc1)CCC3,11.4,-13.5,68.4*,-31.9,3.8,-11.3
COc1ccc(C2C(=O)N(C3CCCCC3)CC(=O)N2Cc2ccc3c(c2)OCO3)cc1 (stereo unspecified),-5.7,-6.1,0.0,100.1*,17.7,-1.2
COc1cccc(C(C)(O)c2nc(-c3ccc(S(C)(=O)=O)cc3)cs2)c1 (stereo unspecified),-4.5,.,.,.,9.5,.
Nc1nc(-c2ccccc2)c(N=Nc2ccccc2Cl)s1,28.8,-6.9,19.4,-10.6,66.2*,-4.6
COc1ccccc1CNC(=O)c1cc(C)nc2ccccc12,-0.6,-0.8,3.9,-22.6,-9.1,-9.7
CC(c1ccon1)N(C)Cc1cn[nH]c1-c1ccc(F)cc1F (stereo unspecified),-10.1,-6.9,3.0,-4.8,-4.5,-0.8
COc1cc(/C=C2/N=C(c3ccccc3)OC2=O)c(F)cc1OCc1ccccc1,5.2,-2.0,-2.5,-5.1,-210.8,-4.5
COc1ccc(/C=N/Nc2ccccn2)c(OC)c1OC,0.8,-6.9,30.3,-15.1,-7.1,1.6
CCOC(=O)c1c(CN(C)C)n(C)c2ccc(OC(C)=O)cc12,0.8,5.8,1.8,1.9,23.1,3.4
COc1ccccc1NC(=O)c1csc2c1CCCC2,-5.1,5.4,68.6*,-4.0,-58.8,2.8
COc1cc(C(=O)Nc2ccccn2)cc(OC)c1OC,-5.3,-1.7,21.6,-4.2,9.2,3.0
Nc1sc(Cc2ccccc2)cc1C(=O)NC1CCCCC1,4.9,.,.,.,-2.9,.
O=C(c1ccc2[nH]c(=O)c(=O)[nH]c2c1)N1CCN(Cc2ccccc2)CC1,-2.8,-6.1,2.8,-1.5,-251.3,-3.4
COc1ccccc1NC(=S)N(Cc1ccco1)Cc1cc2cc(C)cc(C)c2[nH]c1=O,5.5,-7.1,71.7*,-23.2,-31.1,-2.8
COc1cc(CC(=O)Nc2c(-c3ccccc3)[nH][nH]c2=O)cc(OC)c1,-2.5,.,.,.,22.9,.
CCOC(=O)C1(CCCc2ccccc2)CCN(C(=O)CCOC)CC1,-2.5,-9.0,0.9,86.7*,5.9,-5.5
SMILES,EBI2 block,SENP8 block-1,AHR activator,SENP6 inh,SENP8 block-2,SENP7 inh
CCCc1sc(C(=O)Nc2nnc(C3CC3)s2)cc1CC,-2.5,-0.9,.,-0.1,-91.9,4.5
Cc1ccc2[nH]c(=O)c3cc(C(=O)N4CCN(C(=O)c5ccco5)CC4)sc3c2c1,-0.4,0.2,78.2*,-2.6,-335.5,2.0
COc1ccc(NC(=O)c2cccnc2)cc1,-9.4,-2.7,-0.5,8.8,12.7,6.6
O=C1C(c2ccc(F)cc2)N(Cc2ccc3c(c2)OCO3)C(=O)CN1C1CCCCCC1 (stereo unspecified),12.2,3.9,-2.2,3.8,6.2,5.5
O=C(Cc1cccs1)NCCSc1c(-c2ccc(Cl)cc2)[nH]c2ccccc12,14.7,-12.1,51.3*,-6.4,-391.4,15.0
CCC(CNc1cc(OC)cc2cccnc12)NC1CCCCC1 (stereo unspecified),0.9,.,48.5*,.,33.8,.
CC(=O)Nc1cc(Cl)c(N=Cc2ccc(O)cc2O)cc1Cl,2.3,-0.5,3.1,-1.4,5.2,-4.1
CCOC(=O)C1CCCN(C2=NC(=O)/C(=C/c3ccc(N(C)C)cc3)S2)C1 (stereo unspecified),45.0*,-13.1,7.9,-8.8,-19.4,6.7
CC(NC(=O)C1CCN(CCOc2ccc(Cl)cc2)CC1)c1cccc2ccccc12 (stereo unspecified),18.4,.,.,.,15.9,.
Cn1c(O)c(C=Nc2ccc(Br)cc2)sc1=O,5.8,22.3,62.6*,22.6,21.1,47.7
O=C(Nc1nnc(Cc2ccccc2)s1)Nc1ccccc1F,-10.2,-0.2,14.7,4.5,17.8,-3.7
c1ccc(CNc2nc(NCc3ccccc3)c3sccc3n2)cc1,-17.7,.,.,.,-9.5,.
Cc1nn(-c2ccccc2)c(Cl)c1/C=C/C(=O)c1ccccc1,8.7,-14.0,-4.3,-3.2,42.2*,3.7
O=C(N/N=C/c1cccnc1)c1ccc(Cn2cc([N+](=O)[O-])cn2)o1,-3.8,-2.6,62.5*,5.2,2.9,1.5
O=C1c2ccccc2C(=O)c2cc(N3CCCCC3)ccc21,-1.2,.,.,.,43.7*,.
COc1cccc(-n2c([S-])c(C(=O)Nc3ccc(S(=O)(=O)N4CCOCC4)cc3)[n+]3cc(C(N)=O)ccc23)c1,-1.3,-7.3,64.5*,-4.6,-426.1,4.8
CN(Cc1ccccc1)C(=O)[C@@H]1CCCN1C(=O)[C@@H]1CCCN1C(=O)c1cccc2ccccc12,-2.2,.,.,.,6.1,.
Cc1cc(Br)ccc1NC(=O)CN(C)C(=O)C1CSC2(C)CCC(=O)N12 (stereo unspecified),-6.4,-0.6,2.3,-1.9,4.6,-0.5
O=C(Nc1nnc(C2CCCO2)s1)c1cccs1 (stereo unspecified),3.3,1.0,47.6*,-1.6,-3.6,-2.9
Fc1ccc(C2CCCN2Cc2nc(Cc3ccccc3)no2)cc1 (stereo unspecified),4.6,2.1,0.8,-1.2,23.1,5.9
O=C(c1ccco1)N1CCN(c2ncnc3c2nnn3Cc2ccccc2Cl)CC1,2.6,-5.5,-1.6,9.7,17.2,3.7
CC1CCCN(C(C(=O)Nc2ccc3c(c2)OCO3)c2ccccc2)C1 (stereo unspecified),2.9,-10.0,47.2*,-9.1,12.8,15.9
Oc1csc(Cc2nc(-c3ccc4ccccc4c3)cs2)n1,20.2,36.6,83.4*,8.2,-43.6,65.7*
C=C(CN(C)C)C(=O)c1ccc(OC2OC(COC(C)=O)C(OC(C)=O)C(OC(C)=O)C2OC(C)=O)cc1 (stereo unspecified),72.2*,.,.,.,21.1,.
COc1ccc(N(CC(=O)NCc2ccc3c(c2)OCO3)S(=O)(=O)c2ccc(O)c(C(=O)O)c2)cc1,-2.5,.,.,.,-269.5,.
CCc1nc(CNC(=O)C2CCC(=O)N(Cc3cccc(OC)c3)C2)no1 (stereo unspecified),-7.7,-6.4,-2.4,3.0,31.9,10.9
NC(=S)NN=C(c1ccc(Br)cc1)C1CC1,-16.3,.,.,.,2.4,.
O=c1c2ccccc2[nH]c(=S)n1CCCN1CCC(Cc2ccccc2)CC1,4.3,-5.1,1.6,5.6,14.4,1.4
CCN1CCN(CCNC(=O)Cn2c(=O)c3cccn3c3ccc(F)cc32)CC1,-5.0,8.0,1.5,5.0,-2.6,1.2
Cc1nn(-c2ccccc2)c(Cl)c1/C=N/Nc1nc2ccccc2[nH]1,13.7,16.1,23.4,52.1*,9.3,85.1*

# Screening results: PubChem, several laboratories
